Data from PubChem BioAssay AID1159580 (chemical genetic matrix, 2015).
The campaign covered roughly 5,500 compounds. About 2,000 (36%) were called active. Roughly 18% stayed inconclusive and do not appear here. Cut-off read from the data, not from the text of the source: active = normalized growth mostly below about 0.91 (no sharp cut-off); inconclusive = no clear call, values can overlap the other calls; inactive = mostly above about 0.92. This is one part of the list.

Assay: chemical genetic growth profiling, strain panel (AID 1159580);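 note: tested at 20 µM; growth read once vehicle control cultures reached saturation at 30 °C; 1 = growth at the plate median or of vehicle wells; lower values mean less growth of the strain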
Settings: growth OD

Measured: normalized growth

CC(=O)O[C@H]1C[C@@H](O)C(C)(C)C2C[C@@H](OC(C)=O)[C@]3(C)C(CC[C@@]4(C)[C@H](c5ccoc5)OC(=O)C5OC543)[C@]21C (stereo partly specified)
inactive: S. cerevisiae deletion strains, locus YJL187C, strain SWE1, hits give low values 0.996 | S. cerevisiae deletion strains, locus YJR066W, strain TOR1, hits give low values 0.928 | S. cerevisiae deletion strains, locus YKL009W, strain mrt4, hits give low values 0.954 | S. cerevisiae deletion strains, locus YKL068W, hits give low values 0.976 | S. cerevisiae deletion strains, locus YKL085W, strain MDH1 (second series), hits give low values 0.974 | S. cerevisiae deletion strains, locus YKL085W, strain MDH1, hits give low values 0.974 | S. cerevisiae deletion strains, locus YKL160W, strain elf1, hits give low values 1.01 | S. cerevisiae deletion strains, locus YKR001C, strain vps1, hits give low values 0.983 | S. cerevisiae deletion strains, locus YKR026C, strain gcn3, hits give low values 1.01 | S. cerevisiae deletion strains, locus YKR091W, strain srl3, hits give low values 1.01 | S. cerevisiae deletion strains, locus YLL001W, strain dnm1, hits give low values 0.998 | S. cerevisiae deletion strains, locus YLL026W, hits give low values 1.01 | S. cerevisiae deletion strains, locus YLL041C, strain sdh2, hits give low values 0.999 | S. cerevisiae deletion strains, locus YLR027C, strain aat2, hits give low values 1.01 | S. cerevisiae deletion strains, locus YLR039C, strain RIC1, hits give low values 1.04 | S. cerevisiae deletion strains, locus YLR058C, strain SHM2, hits give low values 0.967 | S. cerevisiae deletion strains, locus YLR102C, strain apc9, hits give low values 0.984 | S. cerevisiae deletion strains, locus YLR113W, strain HOG1, hits give low values 1.02 | S. cerevisiae deletion strains, locus YLR221C, strain rsa3, hits give low values 1.01 | S. cerevisiae deletion strains, locus YLR258W, strain gsy2, hits give low values 1 | S. cerevisiae deletion strains, locus YLR262C, strain YPT6 (second series), hits give low values 1.01 | S. cerevisiae deletion strains, locus YLR262C, strain YPT6, hits give low values 1.02 | S. cerevisiae deletion strains, locus YLR268W, strain sec22, hits give low values 0.977 | S. cerevisiae deletion strains, locus YLR320W, strain mms22, hits give low values 1.02 | S. cerevisiae deletion strains, locus YLR330W, strain CHS5, hits give low values 0.992 | S. cerevisiae deletion strains, locus YLR342W, strain FKS1 (second series), hits give low values 0.988 | S. cerevisiae deletion strains, locus YLR342W, strain FKS1, hits give low values 1.01 | S. cerevisiae deletion strains, locus YLR357W, strain rsc2, hits give low values 1.04 | S. cerevisiae deletion strains, locus YLR370C, strain arc18, hits give low values 0.999 | S. cerevisiae deletion strains, locus YLR371W, strain rom2, hits give low values 0.988 | S. cerevisiae deletion strains, locus YLR384C, strain iki3, hits give low values 0.999 | S. cerevisiae deletion strains, locus YLR418C, strain cdc73, hits give low values 0.979 | S. cerevisiae deletion strains, locus YML016C, strain PPZ1, hits give low values 0.975 | S. cerevisiae deletion strains, locus YML032C, strain rad52, hits give low values 0.991 | S. cerevisiae deletion strains, locus YML120C, strain ndi1, hits give low values 1.01 | S. cerevisiae deletion strains, locus YML124C, strain tub3, hits give low values 0.986 | S. cerevisiae deletion strains, locus YMR058W, strain fet3, hits give low values 1.01 | S. cerevisiae deletion strains, locus YMR078C, strain ctf18, hits give low values 0.988 | S. cerevisiae deletion strains, locus YMR125W, strain sto1, hits give low values 1 | S. cerevisiae deletion strains, locus YMR129W, hits give low values 1.03 | S. cerevisiae deletion strains, locus YMR205C, strain PFK2, hits give low values 1.01 | S. cerevisiae deletion strains, locus YMR223W, strain ubp8, hits give low values 0.991 | S. cerevisiae deletion strains, locus YMR231W, strain pep5, hits give low values 0.988 | S. cerevisiae deletion strains, locus YMR307W, strain GAS1, hits give low values 0.964 | S. cerevisiae deletion strains, locus YNL067W, strain RPL9B, hits give low values 1.02 | S. cerevisiae deletion strains, locus YNL071W, strain lat1, hits give low values 1 | S. cerevisiae deletion strains, locus YNL183C, strain NPR1, hits give low values 0.946 | S. cerevisiae deletion strains, locus YNL209W, strain ssb2, hits give low values 0.995 | S. cerevisiae deletion strains, locus YNL233W, strain BNI4, hits give low values 1 | S. cerevisiae deletion strains, locus YNL248C, strain rpa49, hits give low values 1 | S. cerevisiae deletion strains, locus YNL250W, strain rad50, hits give low values 1.02 | S. cerevisiae deletion strains, locus YNL271C, strain bni1, hits give low values 0.989 | S. cerevisiae deletion strains, locus YNL298W, strain CLA4, hits give low values 0.992 | S. cerevisiae deletion strains, locus YNL307C, strain MCK1, hits give low values 0.995 | S. cerevisiae deletion strains, locus YNL322C, strain KRE1 (second series), hits give low values 1.02 | S. cerevisiae deletion strains, locus YNR049C, strain mso1, hits give low values 0.999 | S. cerevisiae deletion strains, locus YNR052C, strain pop2, hits give low values 0.987 | S. cerevisiae deletion strains, locus YOL006C, strain TOP1, hits give low values 0.989 | S. cerevisiae deletion strains, locus YOL012C, strain htz1 0.76 | S. cerevisiae deletion strains, locus YOL147C, strain pex11, hits give low values 0.99 | S. cerevisiae deletion strains, locus YOR001W, strain rrp6, hits give low values 1.03 | S. cerevisiae deletion strains, locus YOR061W, strain CKA2, hits give low values 0.966 | S. cerevisiae deletion strains, locus YOR069W, strain VPS5, hits give low values 0.998 | S. cerevisiae deletion strains, locus YOR070C, strain gyp1, hits give low values 1.01 | S. cerevisiae deletion strains, locus YOR080W, strain dia2, hits give low values 0.998 | S. cerevisiae deletion strains, locus YOR083W, strain WHI5, hits give low values 1.01 | S. cerevisiae deletion strains, locus YOR106W, strain vam3, hits give low values 1 | S. cerevisiae deletion strains, locus YOR136W, strain idh2, hits give low values 0.979 | S. cerevisiae deletion strains, locus YOR144C, strain elg1, hits give low values 0.989 | S. cerevisiae deletion strains, locus YOR184W, strain ser1, hits give low values 0.967 | S. cerevisiae deletion strains, locus YOR231W, strain MKK1, hits give low values 0.984 | S. cerevisiae deletion strains, locus YOR265W, strain rbl2, hits give low values 1 | S. cerevisiae deletion strains, locus YOR270C, strain vph1, hits give low values 0.967 | S. cerevisiae deletion strains, locus YOR290C, strain snf2, hits give low values 1 | S. cerevisiae deletion strains, locus YOR316C, strain cot1, hits give low values 0.989 | S. cerevisiae deletion strains, locus YPL051W, strain arl3, hits give low values 1.02 | S. cerevisiae deletion strains, locus YPL078C, strain atp4, hits give low values 0.997 | S. cerevisiae deletion strains, locus YPL106C, strain sse1, hits give low values 1.02 | S. cerevisiae deletion strains, locus YPL240C, strain hsp82, hits give low values 1.01 | S. cerevisiae deletion strains, locus YPL256C, strain CLN2, hits give low values 0.944 | S. cerevisiae deletion strains, locus YPR119W, strain clb2, hits give low values 0.985 | S. cerevisiae deletion strains, locus YPR141C, strain kar3, hits give low values 0.986 | S. cerevisiae deletion strains, locus YPR163C, strain tif3, hits give low values 0.982 | S. cerevisiae deletion strains, locus YPR167C, strain met16, hits give low values 0.987 | S. cerevisiae deletion strains, strain wtn01, hits give low values 0.968 | S. cerevisiae strains, strain wild type, hits give low values 0.988
